# High-throughput results: PubChem, several laboratories
# GC-B act = human GC-B receptor activators, primary screen, HEK293 GC-B cells, cGMP TR-FRET, EC30 CNP; Atrial natriuretic peptide receptor 2 (Homo sapiens), P20594; 0% at EC30 CNP, 100% saturating CNP; activation, % at 10 µM; 0.11% of 370,000 active;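 active means activation at 10 µM reaching about 35% in either raw or pattern-adjusted values, limit read from the data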
# NPR1 activator = GC-A stimulated cGMP production enhancers – HEK293 GC-A cells, cGMP TR-FRET, EC30 ANP, primary screen; Atrial natriuretic peptide receptor 1 (Homo sapiens), P16066; 0% at EC30 ANP, 100% saturating ANP; activation, % at 10 µM; 0.14% of 370,000 active; in the data active means activation above about 40%
# HTR2A ag = mouse Htr2a agonists via beta-arrestin recruitment, primary screen, cell-based, luminescence. 5-hydroxytryptamine receptor 2A (Mus musculus), P35363. CHO-K1 mHTR2A beta-arrestin complementation; percent of 30 µM serotonin response. activation, % at 7.6 µM. 0.66% of 360,000 active. AID 624169, 2012;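 active means activation above a run cutoff, the mean activation of all tested compounds plus 3 SD, cut at about 14% in these data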;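 further: 0% = plate median of compound wells and 100% = 30 µM serotonin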
# Target sequence (P35363 whole entry, looked up): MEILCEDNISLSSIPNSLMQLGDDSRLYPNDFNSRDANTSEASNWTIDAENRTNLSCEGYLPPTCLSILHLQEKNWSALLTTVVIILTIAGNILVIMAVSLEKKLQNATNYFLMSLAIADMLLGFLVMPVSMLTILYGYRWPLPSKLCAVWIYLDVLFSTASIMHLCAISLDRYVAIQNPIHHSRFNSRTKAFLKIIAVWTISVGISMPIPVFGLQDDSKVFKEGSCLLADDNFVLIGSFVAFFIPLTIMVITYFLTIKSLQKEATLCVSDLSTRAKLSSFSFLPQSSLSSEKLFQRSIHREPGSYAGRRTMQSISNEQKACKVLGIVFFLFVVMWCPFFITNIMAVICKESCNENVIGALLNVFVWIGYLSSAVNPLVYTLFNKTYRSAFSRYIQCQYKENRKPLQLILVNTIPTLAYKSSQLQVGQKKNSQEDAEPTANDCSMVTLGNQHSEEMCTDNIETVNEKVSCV
# bovine MsrA act = bovine MsrA enzyme activators, primary screen, biochemical, absorbance, HTS; purified bovine MsrA, absorbance read-out; 0.3% of 360,000 active; Methionine sulfoxide reductase A (Bos taurus); AID 602163, 2012; activation, % at 10.6 µM; in the data active means activation above about 7.5%;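 further: 0% = vehicle and 100% = reference activator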
# MsrA inhibitor = bovine MsrA enzyme inhibitors, primary screen, biochemical, absorbance, HTS | Methionine sulfoxide reductase A (Bos taurus) | purified bovine MsrA, absorbance read-out | inhibition, % at 15.5 µM | 0.75% of 360,000 active;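 further: 0% = vehicle wells with enzyme and 100% = reference inhibitor wells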
# MsrA inh confirm = bovine MsrA inhibitors, retest, confirmation, biochemical, absorbance, HTS; shares compounds with MsrA inhibitor; purified bovine MsrA, absorbance read-out; inhibition, % at 15.5 µM; 41% of 2,300 active; AID 651822, 2012;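 further: coupled to thioredoxin reductase with NADPH and selenocystamine and DMSO as substrate; 0% = vehicle only and 100% = full effect of reference inhibitor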
# Active calls of the source: *; . = not tested or not shown. Shown are actives, neighbours in structure and some others; about 1.8% of the full set was active somewhere. Unless noted, no stated cut-off is given here; in the data, active means inhibition above about 4.5%; inactive means the rest.
SMILES,GC-B act,NPR1 activator,HTR2A ag,bovine MsrA act,MsrA inhibitor,MsrA inh confirm
O=C(/C=C\c1cccs1)c1c(O)ccc2ccc(=O)oc12,-1.8,1.3,-7.6,-7.3,5.4*,6.3*
COc1cccc(-c2ccc(CC[C@H]3O[C@H]4CC[C@@H](CO)O[C@H]4C[C@H]3NS(C)(=O)=O)cc2)c1,-15.7,-1.6,.,.,.,.
Cc1ccc(S(=O)(=O)N2CCCC2C(=O)N2CCN(c3ccccc3)CC2)cc1 (stereo not given),3.7,0.0,.,.,.,.
O=C(O)c1cccc(Nc2nc(-c3cccnc3)nc3ccccc23)c1,3.1,6.7,3.7,-3.3,5.6*,1.9
COc1ccc(C2Nc3ccccc3C(=O)N2Cc2ccco2)cc1COc1c(C)cc(NC(C)=O)cc1C (stereo not given),-27.6,-19.6,.,.,.,.
CCc1nnn2c1Cn1c3ccccc3c(=O)n1[C@@H](C(C)C)C2,-3.9,-0.7,.,.,.,.
Cc1ccsc1/C=N\NC(=O)c1ccc2c(c1)OCO2,3.2,3.2,0.3,-0.3,5.1*,5.5*
Cc1cccc2cc3ccccc3nc12,-3.7,5.6,4.8,-1.4,0.4,.
CCCC[C@H]1C2CC(OC(=O)NCCCC(=O)OCC)C(C2)[C@H]2CCCCN21 (stereo not given in full),3.0,4.5,.,.,.,.
O=C(O)c1ccc(NS(=O)(=O)c2ccc3c(c2)C(=O)c2ccccc2C3=O)cc1,0.5,-5.6,0.5,-8.3,23.6*,14.9*
N#C/C(=C\c1ccc[nH]1)C(=O)NCC1CCCO1 (stereo not given),0.8,4.8,13.4,-3.0,3.2,.
C#CCCCN([C@@H](CC(C)C)C(=O)OC)S(=O)(=O)c1ccccc1Br,-3.1,-4.5,.,.,.,.
COc1ccc(C(=O)N/N=C/c2cc3ccccc3[nH]c2=O)cc1,1.0,1.0,0.0,-4.1,5.0*,4.5
COc1ccc(C(C)=O)cc1CN1C(=O)NC2(CCCCC2)C1=O,5.7,-0.7,2.5,-5.1,-0.8,.
Oc1ccc2ccccc2c1C=NN1CCN(Cc2ccc(Cl)cc2)CC1,-9.1,4.8,.,.,.,.
O=C(CSc1nnc(COc2ccc(Cl)cc2)n1Cc1ccco1)Nc1cccc2ccccc12,-4.1,-6.1,.,.,.,.
COc1cc([N+](=O)[O-])cc2sc(NC(=O)C(C)(C)C)nc12,-2.6,20.6,1.4,-1.4,0.1,.
CCc1ccccc1NC(=O)Cn1cccc1C1=NC(c2ccccc2)CO1 (stereo not given),-2.3,3.0,-3.4,-3.6,0.0,.
Cc1ccccc1-c1cc2c(nn1)-c1ccccc1C2=O,-4.9,-0.9,-2.5,1.6,5.9*,-0.2
COC(=O)[C@H]1C[C@@]2(C3C=CC=C3)c3ccccc3N[C@H]2N1,-2.2,-0.2,.,.,.,.
CCN(CC)C(=O)C1CCN(S(=O)(=O)c2cccc3nonc23)CC1,-1.3,-1.6,4.3,1.0,-0.9,.
CC1CCN(S(=O)(=O)c2ccc(C(=O)Nc3nnc(-c4ccco4)o3)cc2)CC1,-6.7,-0.5,-0.5,-12.3,1.0,.
COc1ccc(-c2nnc(-c3cccs3)o2)cc1OC,-1.6,0.9,-3.5,-8.2,5.3*,0.7
CCCN1CCS(=O)(=O)N(Cc2cn(CC(=O)OCC)nn2)C(C(=O)OC)C1 (stereo not given),6.5,-0.1,.,.,.,.
CN(C)CCCN1C(=O)C(=O)/C(=C(/O)c2ccncc2)C1c1cccc(Br)c1 (stereo not given),1.0,9.2,3.1,-4.0,2.3,.
CN(C)/C=C/c1oc2ccc(O)cc2c1[N+](=O)[O-],-16.8,-19.4,-3.5,-4.5,5.5*,4.1
O=C(N/N=C/c1cc(Br)c(O)c(Br)c1)C1CC1,-0.8,-2.4,-0.4,-4.3,5.3*,4.6*
COc1cc(/C=N/NC(=O)c2cc(C3CC3)[nH]n2)ccc1O,-9.6,-4.6,-2.4,-6.1,5.2*,2.6
